Compound activity from PubChem.
SRC3 TRFRET art: TR-FRET detection interference compounds, artefact control for PPARgamma SRC-3 recruitment agonists, biochemical, TR-FRET ratio | TR-FRET ratio at 8 µM | actives 0.39% (n = 99,000) | TR-FRET artefact counter-screen, PPARgamma/SRC-3 format; stronger effect = higher value | AID 1048, 2008; in the data active = TR-FRET ratio above about 2000
PPARg SRC-2 ag: agonists of PPARg-SRC-2 recruitment, primary screen, biochemical, HTS | Peroxisome proliferator-activated receptor gamma (Homo sapiens), P37231 | PPARgamma LBD-SRC-2 recruitment | activation, % at 8 µM | actives 0.34% (n = 200,000);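 note: 0% = vehicle and 100% = reference agonist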
Target sequence (P37231 whole entry, looked up, the tested form may be a part): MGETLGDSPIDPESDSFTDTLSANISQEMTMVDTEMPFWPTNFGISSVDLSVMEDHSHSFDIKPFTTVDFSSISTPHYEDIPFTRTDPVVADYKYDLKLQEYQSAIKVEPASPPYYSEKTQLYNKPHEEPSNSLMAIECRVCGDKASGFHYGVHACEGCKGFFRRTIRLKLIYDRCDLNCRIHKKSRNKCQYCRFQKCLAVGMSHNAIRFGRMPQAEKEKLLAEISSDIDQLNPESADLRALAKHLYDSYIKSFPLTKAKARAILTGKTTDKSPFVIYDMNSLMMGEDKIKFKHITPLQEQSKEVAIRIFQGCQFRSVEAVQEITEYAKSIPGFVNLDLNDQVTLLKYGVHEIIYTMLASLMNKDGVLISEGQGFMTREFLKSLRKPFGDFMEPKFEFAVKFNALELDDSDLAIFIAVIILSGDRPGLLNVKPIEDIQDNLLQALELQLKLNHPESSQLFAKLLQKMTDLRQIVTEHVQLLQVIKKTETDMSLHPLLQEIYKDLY
TR-FRET SRC-2 ct: TR-FRET signal artefacts, primary screen, artefact control for PPARgamma SRC-2 agonist project, biochemical | TR-FRET artefact counter-screen; stronger effect = higher value | AID 1049, 2008 | actives 0.4% (n = 200,000) | TR-FRET ratio at 8 µM; in the data active = TR-FRET ratio above about 2000
SRC1 TRFRET art: TR-FRET detection interference compounds, primary screen, artefact control for PPARgamma SRC-1 recruitment agonists, biochemical, TR-FRET emission ratio; TR-FRET detection artefact counter-screen; stronger effect = higher value; TR-FRET ratio at 8 µM; actives 0.34% (n = 99,000); AID 1051, 2008; in the data active = TR-FRET ratio above about 2300
PPARg SRC-1 ag: PPARgamma agonists recruiting SRC-1 coactivator, primary screen, biochemical. Peroxisome proliferator-activated receptor gamma (Homo sapiens), P37231. PPARgamma-SRC-1 coactivator recruitment biochemical assay. activation, % at 8 µM. actives 0.41% (n = 200,000). AID 631, 2007; in the data active = activation above about 19%;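 note: 0% = DMSO and 100% = reference agonist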
PPARg SRC-3 ag: PPARgamma agonists recruiting SRC-3 coactivator, primary screen, biochemical | biochemical PPARgamma/SRC-3 coactivator recruitment assay | actives 0.26% (n = 200,000) | activation, % at 8 µM; in the data active = activation above about 23%;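 note: 0% = DMSO and 100% = reference agonist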
PPARg SRC2 ag: agonists of PPARgamma SRC-2 coactivator recruitment, confirmation, biochemical, HTS; shares compounds with PPARg SRC-3 ag; biochemical SRC-2 recruitment by PPARgamma; activation, % at 8 µM; actives 52% (n = 790); AID 1297, 2008;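 note: 0% = vehicle alone and 100% = reference agonist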
PPARg SRC1 conf: PPARgamma agonists recruiting SRC-1 coactivator, confirmation, biochemical; shares compounds with PPARg SRC-3 ag; PPARgamma–SRC-1 coactivator recruitment biochemical assay; activation, % at 8 µM; actives 43% (n = 790); in the data active = activation above about 20%;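 note: 0% = vehicle wells and 100% = reference agonist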
PPARg SRC3 conf: PPARgamma-driven SRC-3 coactivator recruitment agonists, confirmation, biochemical | shares compounds with PPARg SRC-3 ag | biochemical PPARgamma-SRC-3 coactivator recruitment, agonist mode | activation, % at 8 µM | actives 29% (n = 790) | AID 1301, 2008; in the data active = activation above about 24%;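 note: 0% = vehicle wells and 100% = reference agonist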
Active calls of the source: *; x = no result given. Shown are actives, neighbours in structure and some others; about 0.9% of the full set was active somewhere. Cut-off read from the data, not from the text of the source, unless noted: active = activation above about 22%; inactive = the rest.

SMILES	SRC3 TRFRET art	PPARg SRC-2 ag	TR-FRET SRC-2 ct	SRC1 TRFRET art	PPARg SRC-1 ag	PPARg SRC-3 ag	PPARg SRC2 ag	PPARg SRC1 conf	PPARg SRC3 conf
CC1=CC(=O)C(C(C)C)=CC1=NC(=O)c1ccc(C)cc1	1297	5	1506	1510	-2	2	x	x	x
COc1cc(C#N)c(NC(=O)CN2CCC(C(N)=O)CC2)cc1OC	1531	14	1715	1772	12	-1	x	x	x
Brc1cc(Br)c2nc(-c3ccc(N4CCOCC4)cc3)ccc2c1	x	22*	2276*	x	25*	35*	24*	14	16
CCOc1ccc(/C(O)=C2\C(=O)C(=O)N(c3cc(C)on3)C2c2ccccc2OC)cc1 (stereo not drawn)	x	34*	2300*	x	27*	42*	36*	31*	22
Oc1ccc(Cl)cc1CNc1ccc(Br)cn1	x	10	1491	x	23*	4	1	9	6
CCC1(C)Cc2c(C#N)c(N)sc(=S)c2CO1 (stereo not drawn)	x	13	1619	x	12	27*	6	8	7
Cn1c(=O)cc(SCC(=O)NCCN2CCN(c3ccccc3F)CC2)c2cc(Cl)ccc21	x	107*	3707*	x	82*	92*	59*	39*	42*
COC(=O)CCC(=O)NC(=S)Nc1ccccc1F	1602	1	1494	1766	-4	-5	x	x	x
C#CCSc1ncc(-c2ccccc2)cn1	1553	10	1733	2074	21*	6	5	4	5
O=c1c2c(-c3cccs3)csc2ncn1-c1ccc(Br)cc1	x	17	1896	x	4	4	x	x	x
CCOC(=O)c1nc2sc3c(c2c(=O)n1C(C)C(=O)OCC)CCCC3 (stereo not drawn)	1676	4	1526	1907	9	6	x	x	x
CSc1c(CC(=O)Nc2ccccc2C(F)(F)F)n(Cc2ccccc2)c2ccccc12	1556	1	1583	1824	3	1	x	x	x
CCCCn1c(SCC(=O)Nc2cc(C(F)(F)F)cc(C(F)(F)F)c2)nnc1C(CC)N(C)C (stereo not drawn)	1513	13	1742	1863	4	4	x	x	x
Cc1cc(N2C(=O)C(O)=C(C(=O)c3cccs3)C2c2cccc(O)c2)no1 (stereo not drawn)	x	6	1443	x	-2	-4	x	x	x
NNc1nc(-c2ccccc2Cl)nc2sc3c(c12)CCCC3	1658	9	1615	1803	0	4	x	x	x
CN1/C(=C\C(=S)NC(=O)c2ccccc2Cl)C(C)(C)c2ccccc21	1615	-2	1473	1647	-4	0	x	x	x
Cc1ccc(OCCNC(=O)C(=O)NCc2ccco2)cc1	1678	7	1604	1985	7	2	x	x	x
C#CCn1c(=NC(=O)CN2C(=O)CCC2=O)sc2cc(S(N)(=O)=O)ccc21	1674	-2	1657	1763	5	1	x	x	x
COc1ccc(-c2sc(NC(C)=O)nc2-c2ccccc2)cc1	1517	-3	1610	1702	4	5	x	x	x
N#Cc1c(-c2ccco2)nc(SCc2ccc(F)cc2)[nH]c1=O	x	45*	2187*	x	20*	39*	24*	15	16
CC(=O)Nc1ccc(S(=O)(=O)NCc2ccc3c(c2)cc(C)n3C)cc1	x	10	1733	x	-1	1	x	x	x
Nc1ccc(Sc2cnn(-c3ccccc3)c(=O)c2Cl)cc1	x	6	1527	x	8	-2	x	x	x
Cc1cc(C)n(-c2ccc(C(=O)OCC(=O)Nc3ccc(Cl)cc3[N+](=O)[O-])cc2)n1	1695	-5	1622	1933	-6	-2	x	x	x
COc1ccc(-n2c(-c3ccco3)n[nH]c2=S)cc1	x	14	1858	x	22*	21	20	11	13
Cn1c(=O)cc(OCC(=O)NCCCN2CCN(Cc3ccccc3)CC2)c2ccccc21	x	8	1472	x	3	4	x	x	x
SMILES	SRC3 TRFRET art	PPARg SRC-2 ag	TR-FRET SRC-2 ct	SRC1 TRFRET art	PPARg SRC-1 ag	PPARg SRC-3 ag	PPARg SRC2 ag	PPARg SRC1 conf	PPARg SRC3 conf
COCCNc1nc2ccccc2nc1NS(=O)(=O)c1ccc(C)cc1C	x	23*	2002*	x	18	23	24*	17	14
CC(=O)c1sc(NC(=O)C2COc3ccccc3O2)nc1C (stereo not drawn)	x	27*	2016*	x	20*	28*	24*	15	14
CCCCc1cc(=O)oc2cc(O)cc(O)c12	2006	20	2054*	2687*	28*	13	13	9	11
COc1ccc(C2C(C(C)=O)=C(O)C(=O)N2c2nccs2)cc1OC (stereo not drawn)	1778	5	1460	2238	11	1	x	x	x
O=C(COC(=O)C1CCN(S(=O)(=O)c2ccc3c(c2)OCCO3)CC1)Nc1ccc(C(F)(F)F)cc1	1622	2	1524	1803	5	2	x	x	x
Cc1nnc(NC(=O)c2cccc(S(=O)(=O)N3CCc4ccccc43)c2)s1	x	9	1519	x	8	11	x	x	x
CCCCCCCC(=O)N/N=C/c1cccnc1	x	6	1642	x	20*	9	5	3	6
O=C(Nc1ccc(S(=O)(=O)Nc2ncccn2)cc1)c1ccc(Br)s1	x	22*	2098*	x	13	37*	23*	12	15
CCCC(=O)Nc1nc(C)c(C(C)=O)s1	2466*	30*	2441*	2803*	35*	21	32*	21*	21
Cc1ccc2nc(N3C(=O)C(O)=C(C(=O)c4cc5ccccc5o4)C3c3cccs3)sc2c1 (stereo not drawn)	x	14	1932	x	30*	30*	7	2	2
O=C(O)c1cn(-c2ccc(N3CCCC3)c(F)c2)c2c(F)c(F)c(F)cc2c1=O	3524*	68*	3278*	4223*	67*	38*	-5	-4	4
CC(C)c1nc(SCC(=O)Nc2ccc(N(C)C)cc2)c2ccccc2n1	1810	11	1650	1880	6	4	x	x	x
COC(=O)CCS(=O)(=O)c1nc(-c2ccccc2)cc(C(F)(F)F)n1	x	5	1639	x	21*	9	8	16	11
COc1ccc(C2C(C(=O)c3ccco3)=C(O)C(=O)N2c2nnc(C)s2)cc1 (stereo not drawn)	2261*	18	2089*	2503*	25*	21	31*	25*	17
